Experimental data published in PubChem BioAssay.
Values without a mark were called inactive. The source made the active and inactive calls. Unless noted, no rule for the calls is given here.

Columns and labels:
[1] = antimalarial activity against Dd2 strain (AID 2302;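 active = growth inhibition above 50% at the single 2 µM test dose, taken to imply half-maximal potency below 2 µM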;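 also: 0% = DMSO untreated growth and 100% = chloroquine plus artemisinin killed control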); details: P. falciparum Dd2 in RBCs, LDH growth readout, 72 h; at 2 µM; hits give high values
[2] = HepG2 cytotoxicity, primary screen, cytotoxicity control for P. falciparum antimalarial project, cell-based, ATP luminescence (AID 2303;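 active = inhibition above 50%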;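 also: 0% = DMSO wells and 100% = digitonin-killed cells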); details: HepG2 viability, 24-48 h, at 10 µM, hits give high values
[3] = molecular target: L-lactate dehydrogenase (Plasmodium falciparum (isolate CDC / Honduras)) (UniProt Q27743); experiment: PfLDH activity inhibition – cell lysate, 3D7 strain, counter-screen for P. falciparum growth inhibition project (AID 2304);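 also: 0% = vehicle and 100% = reference inhibitor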; details: P. falciparum 3D7 crude extract, LDH APAD/NBT absorbance; at 2 µM; hits give high values
[4] = inhibition of 3D7 malaria parasite growth – strain 3D7 (AID 2306);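 also: 0% = DMSO wells and 100% = chloroquine plus artemisinin control wells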; details: P. falciparum 3D7 erythrocytic growth, LDH absorbance, 72 h; at 2 µM; hits give high values
[5] = circadian clock period modulators, cell-based, LOPAC library, luminescence reporter (AID 2774); details: circadian reporter cells, at 7 µM, actives lie on both sides;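 also: values are relative to mean of DMSO wells on each plate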

L-lactate dehydrogenase (Plasmodium falciparum (isolate CDC / Honduras)), sequence (Q27743 whole entry, looked up): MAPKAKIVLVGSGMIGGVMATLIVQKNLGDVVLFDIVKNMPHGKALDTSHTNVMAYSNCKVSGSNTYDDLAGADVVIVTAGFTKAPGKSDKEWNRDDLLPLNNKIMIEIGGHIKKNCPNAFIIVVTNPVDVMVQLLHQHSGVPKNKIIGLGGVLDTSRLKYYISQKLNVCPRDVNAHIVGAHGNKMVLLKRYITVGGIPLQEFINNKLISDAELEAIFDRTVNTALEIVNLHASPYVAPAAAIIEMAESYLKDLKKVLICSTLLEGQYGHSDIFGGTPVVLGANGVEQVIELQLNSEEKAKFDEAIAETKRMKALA

Row | SMILES | growth inhibition [1] | inhibition [2] | inhibition [3] | growth inhibition [4] | period change [5]
1 | O=[N+]([O-])c1cccc(-c2nc3ccc(C4=N[C@H]5CCCC[C@H]5N4)cc3[nH]2)c1 | 81% (active) | 4% | -7% | 101% (active) | 
2 | Oc1c(C=Nn2cnnc2)sc2ccccc12 | 68% (active) | -4% | 0% | 93% (active) | 
3 | Nc1cc(C=Cc2ccc(O)cc2)nc2ccccc12 | 14% | 15% | 3% | 100% (active) | 
4 | Nc1ccc(-c2nc3cc(C4=N[C@H]5CCCC[C@H]5N4)ccc3o2)cc1[N+](=O)[O-] | 33% | 16% | 1% | 95% (active) | 
5 | CN(C)C[C@H](O)[C@@H](c1ccccc1)c1ccc(Cl)cc1 | 4% | 4% | 2% | 99% (active) | 
6 | COc1cc(-c2nc(-c3ccc4c(c3)CCC4=NO)c(-c3ccncc3)[nH]2)ccc1OCCN1CCN(C)CC1 | 77% (active) | 53% (active) | 3% | 99% (active) | 
7 | COc1ccc(Nc2nc(NN=Cc3ccc(O)cc3)nc(Nc3ccc([N+](=O)[O-])cc3)n2)cc1 | 16% | -1% | 0% | 93% (active) | 
8 | CN(C)c1nc(NN=Cc2cc(Cl)ccc2O)nc(Nc2ccc(F)cc2)n1 | 46% | 32% | -3% | 94% (active) | 
9 | Cc1[nH]c2c(c(=O)c1Cl)-c1ccc(Oc3cccc(C(F)(F)F)c3)cc1C2=O | 97% (active) | 25% | 2% | 98% (active) | 
10 | CN(C)C(=S)NN=Cc1cccc(O)c1O | 55% (active) | 11% | -2% | 91% (active) | 
11 | COc1ccc2nc(/N=C(/N)NC(=O)Nc3ccccc3)nc(C)c2c1 | 15% | 3% | -1% | 90% (active) | 
12 | O=C(NC=Nc1cc([N+](=O)[O-])c(-c2cccnc2)n1-c1ccc(O)cc1)c1ccccc1 | 62% (active) | 17% | 6% | 102% (active) | 
13 | O=C(NN=Cc1nc2ccccc2[nH]1)c1cccc([N+](=O)[O-])c1 | 82% (active) | -3% | 2% | 99% (active) | 
14 | ON=C1CCc2cc(-c3cc(-c4ccc(OC5CCNCC5)cc4)oc3-c3ccncc3)ccc21 | 99% (active) | 34% | 3% | 101% (active) | 
15 | ON=C1CCc2cc(-c3nc(-c4ccc(OCCN5CCCCC5)cc4)[nH]c3-c3ccncc3)ccc21 | 54% (active) | 73% (active) | 3% | 99% (active) | 
16 | O=C(/C=C/c1ccc(Cl)c(Cl)c1)NCCCCCN1CC[C@H](c2c[nH]c3ccccc23)[C@@H](O)C1 | -2% | 34% | -3% | 99% (active) | 
17 | CCOc1cc(C=Cc2nc3ccccc3c(=O)[nH]2)cc(Cl)c1O | 90% (active) | 25% | 2% | 83% (active) | 
18 | O=C(Nc1cccc(-c2nn3ccccc3c2-c2ccnc(Nc3ccc(-c4cc[nH]n4)cc3)n2)c1)c1c(F)cccc1F | 98% (active) | 68% (active) | 5% | 98% (active) | 
19 | C=CC[C@H](C[C@H](O)[C@H](Cc1ccccc1)NC(=O)c1ccc(-c2cccnn2)cc1)C(=O)NC1CCCCC1 | -1% | 2% | 4% | 83% (active) | 
20 | C=CC[C@H](C[C@H](O)[C@H](Cc1ccccc1)NC(=O)c1ccc(-n2cccn2)cc1)C(=O)NC1CCCCC1 | 0% | 1% | 1% | 96% (active) | 
21 | O=[N+]([O-])c1ccc(Nc2nc(NN=Cc3cc(Cl)cc(Cl)c3O)nc(Nc3ccccc3)n2)cc1 | 72% (active) | 29% | -6% | 100% (active) | 
22 | ON=C1CCc2cc(-c3nc(-c4cccc(OCCNCc5ccc(F)cc5)c4)[nH]c3-c3ccncc3)ccc21 | 69% (active) | 76% (active) | -3% | 89% (active) | 

Row | SMILES | growth inhibition [1] | inhibition [2] | inhibition [3] | growth inhibition [4] | period change [5]
23 | CCn1c(C=Cc2cc(Br)ccc2O)nc2ccccc2c1=O | 95% (active) | 6% | -5% | 95% (active) | 
24 | COc1cc(-c2nc(-c3ccc4c(c3)CCC4=NO)c(-c3ccncc3)[nH]2)ccc1OCCN1CCCCC1 | 80% (active) | 75% (active) | 1% | 101% (active) | 
25 | CC[C@H](C)[C@H](NC(=O)[C@H](CC1CCCCC1)[C@H](CC)N(O)C=O)C(=O)Nc1ccccn1 | 95% (active) | 14% | -1% | 96% (active) | 
26 | CC(=NO)C1=C(O)C(c2ccccc2)N(c2ccccc2)C1=O (centres undefined) | 23% | 12% | -1% | 99% (active) | 
27 | O=[N+]([O-])c1ccc(C=NO)nc1 | 98% (active) | 80% (active) | 2% | 80% (active) | 
28 | CC(=NNC(N)=O)C1=C(O)C(c2ccccc2)N(C2CCCCC2)C1=O (centres undefined) | 96% (active) | 59% (active) | 0% | 93% (active) | 
29 | Oc1ccc2ccccc2c1C=NNc1nc(Nc2ccccc2)nc(Nc2ccccc2)n1 | 73% (active) | 55% (active) | -2% | 99% (active) | 
30 | CC1CCC(C[C@@H](C(=O)N[C@@H](CCC(=O)N2CCCCC2)C(=O)Nc2nccs2)[C@H](C(C)C)N(O)C=O)CC1 (some centres undefined) | 70% (active) | 38% | 7% | 87% (active) | 
31 | CC(C)C[C@@H](C(=O)N[C@H](C(=O)Nc1nccs1)C(C)(C)C)[C@H](CCC(F)(F)F)N(O)C=O | 71% (active) | 11% | 5% | 97% (active) | 
32 | c1cc2nc(CCCCCc3nc4ccc(C5=N[C@@H]6CCCC[C@@H]6N5)cc4[nH]3)[nH]c2cc1C1=N[C@@H]2CCCC[C@@H]2N1 | 98% (active) | 8% | 1% | 96% (active) | 
33 | O=C(NC=Nc1cc([N+](=O)[O-])c(-c2ccncc2)n1-c1ccccc1)c1cccc(O)c1 | 56% (active) | 2% | 4% | 100% (active) | 
34 | Oc1cccc(-c2nc(-c3ccccc3)c(-c3ccc4oc5ccc(-c6[nH]c(-c7cccc(O)c7)nc6-c6ccccc6)cc5c4c3)[nH]2)c1 | 35% | 30% | 4% | 91% (active) | 
35 | Cc1ccc(-c2cncc(-c3cc(NC4CCN(Cc5ccccc5)CC4)nc(-c4ccccc4)n3)c2)cc1 | 66% (active) | -2% | -4% | 100% (active) | 
36 | CCN1CCN(c2cc(C)c3cc(NC(=O)c4ccc(C(C)(C)C)cc4)ccc3n2)CC1 |  | 34% | -3% | 85% (active) | 
37 | CN(C)c1cc(NN=Cc2cc(Cl)ccc2O)nc(N(C)C)n1 | 98% (active) | 3% | 0% | 98% (active) | 
38 | N=C(N)c1ccc(C=Cc2ccc(C(=N)N)cc2O)cc1 | 80% (active) | 10% | 4% | 92% (active) | 
39 | CCC[C@@H]([C@@H](CC(C)C)C(=O)N[C@@H](CCCN=C(N)NS(C)(=O)=O)C(=O)Nc1nccs1)N(O)C=O | 41% | 10% | 0% | 95% (active) | 
40 | COC(=O)c1c(-c2cc(OC)c(OC)c(OC)c2)c2ccc(OCc3ccccn3)cc2c(=O)n1-c1ccc(N)cc1 |  |  |  |  | 0.015 h
41 | O=C(/C=C/c1ccc(Cl)c(Cl)c1)NCCCCCN1CC[C@H](c2c[nH]c3ccccc23)[C@H](O)C1 | 9% | 12% | -5% | 96% (active) | 
42 | CCCCCCCCCCCCCCCCCC(=O)NCC(COP(=O)([O-])OCC[N+](C)(C)C)OCC (centres undefined) |  |  |  |  | 0.195 h
43 | Oc1ccc(C=NNC(=S)Nc2cccc3ccccc23)c(O)c1 | 72% (active) | 8% | -4% | 89% (active) | 
44 | CCCC[C@@H](C(=O)NCc1ccccc1C(F)(F)F)N1C(=O)CCC1C(=O)Nc1ccc([N+](=O)[O-])cc1 (some centres undefined) | 2% | 7% | 0% | 94% (active) | 
